The list is not random: actives were taken first. Their share in the collection is about 1.8%.
NPR2 activator = GC-B (human) receptor activation; AID 1920062; hit rate 0.11% among 370,000; P20594; HEK293-GC-B cells, CNP EC30, cGMP TR-FRET; 0% at EC30 CNP, 100% saturating CNP; activation, % at 10 µM;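 active means activation at 10 µM reaching about 35% in either raw or pattern-adjusted values, limit read from the data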
Target sequence (P20594 whole entry, looked up): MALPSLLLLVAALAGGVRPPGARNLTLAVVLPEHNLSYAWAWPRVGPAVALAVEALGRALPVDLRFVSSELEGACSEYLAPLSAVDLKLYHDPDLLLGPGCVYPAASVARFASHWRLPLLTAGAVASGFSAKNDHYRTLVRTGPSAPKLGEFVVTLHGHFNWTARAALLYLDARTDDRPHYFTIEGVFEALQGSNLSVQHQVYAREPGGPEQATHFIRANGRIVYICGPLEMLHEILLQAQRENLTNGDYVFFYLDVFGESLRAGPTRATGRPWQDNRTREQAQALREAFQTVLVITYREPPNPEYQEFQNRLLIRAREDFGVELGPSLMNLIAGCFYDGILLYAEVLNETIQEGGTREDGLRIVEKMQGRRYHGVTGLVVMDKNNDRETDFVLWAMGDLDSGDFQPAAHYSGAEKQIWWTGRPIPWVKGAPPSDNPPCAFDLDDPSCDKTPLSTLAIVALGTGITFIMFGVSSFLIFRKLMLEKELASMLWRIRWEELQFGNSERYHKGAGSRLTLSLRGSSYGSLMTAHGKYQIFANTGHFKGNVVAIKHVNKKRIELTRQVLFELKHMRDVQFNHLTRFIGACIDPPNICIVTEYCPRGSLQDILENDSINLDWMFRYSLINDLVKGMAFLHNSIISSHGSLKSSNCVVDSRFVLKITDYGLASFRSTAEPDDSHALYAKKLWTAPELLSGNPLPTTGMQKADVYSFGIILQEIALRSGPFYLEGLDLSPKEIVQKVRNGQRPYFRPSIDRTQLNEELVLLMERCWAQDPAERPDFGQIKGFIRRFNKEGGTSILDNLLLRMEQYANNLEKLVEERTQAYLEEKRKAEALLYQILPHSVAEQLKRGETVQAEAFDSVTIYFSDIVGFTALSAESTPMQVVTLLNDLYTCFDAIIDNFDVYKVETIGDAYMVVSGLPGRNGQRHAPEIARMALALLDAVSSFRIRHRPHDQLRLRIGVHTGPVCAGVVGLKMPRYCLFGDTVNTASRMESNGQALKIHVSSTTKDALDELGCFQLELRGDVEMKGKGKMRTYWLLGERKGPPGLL
Myeloid diff 2 = compounds promoting myeloid differentiation; ER-HoxA9 myeloid progenitors, lysozyme-GFP differentiation, flow cytometry; calls only at 10 µM; hit rate 1% among 360,000; AID 624256;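 active means normalized GFP-positive differentiation at or above the plate's own cutoff, the solvent-only control mean plus 3 SD; inconclusive means no clear call, values can overlap the other calls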;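 further: cells exposed to compound for four days before flow analysis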
GC-A act = GC-A (human) enzyme activation. P16066. HEK293 GC-A cells, cGMP TR-FRET, EC30 ANP; 0% at EC30 ANP, 100% saturating ANP. activation, % at 10 µM. hit rate 0.14% among 370,000; in the data active means activation above about 40%
Exocytosis inh = lytic granule exocytosis inhibition; TALL-104 LAMP-1 surface exposure, flow cytometry; cells stimulated with thapsigargin and PMA; inhibition, % at 10 µM; hit rate 0.66% among 360,000; AID 651702;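 active means inhibition above about 55%, limit read from the data; inconclusive means no clear call, values can overlap the other calls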
Myeloid diff = promotes myeloid progenitor differentiation; shares compounds with Myeloid diff 2; ER-HoxA9 myeloid progenitors, GFP/Mac1 double-positive flow; calls only; hit rate 2% among 2,300; AID 651706;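 active means share of green or green-and-red cells above 9 and 9% in run 1 or 4 and 3% in run 2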
GFP autofluor = counter-screen for myeloid differentiation promoters: compound fluorescence; fluorescence response, % (concentration not given with the values); shares compounds with Myeloid diff 2; hit rate 7.4% among 2,300; ER-HoxA9 myeloid progenitors, no estrogen, GFP autofluorescence flow cytometry; vehicle wells 0%, positive control 100%;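 active means over 5% cells positive for green fluorescent reporter, or over 2% positive for both it and APC stain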;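 further: range taken on the double positive population between DMSO and positive control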
Starred values were filed as active, the others as inactive; i = inactive; ? = inconclusive; nt = not tested or not shown; + = active, no number.

SMILES	NPR2 activator	Myeloid diff 2	GC-A act	Exocytosis inh	others
CC(C)C(=O)N(Nc1nc2ccccc2s1)C(=O)C(C)C	-2	+	1	-2	Myeloid diff=i;GFP autofluor=0
CC1=C(C(=O)Nc2ccccc2Cl)C(c2ccc(N(C)C)cc2)NC(=O)N1 (stereo not given)	-4	+	2	6	Myeloid diff=i;GFP autofluor=0
CC1CCN(Cc2ccc(-c3nnn(CC(=O)Nc4ccccc4Cl)n3)cc2)CC1	0	+	-5	0	Myeloid diff=i;GFP autofluor=0
CCCS(=O)(=O)NC(=O)C1(C)CCCN(C(=O)c2ccc3ccccc3c2)C1 (stereo not given)	-1	i	-1	-8
COc1ccc(Oc2nccc(OC)c2C#N)cc1	1	i	-4	-1
COc1ccc(C2SCC(=O)N2c2c(C)n(C)n(-c3ccccc3)c2=O)cc1OC (stereo not given)	5	+	-1	-3	Myeloid diff=i;GFP autofluor=0
O=C(Cn1c(=O)n(Cc2ccco2)c(=O)c2cc(Cl)ccc21)NCC1CCCO1 (stereo not given)	1	+	-2	8	Myeloid diff=i;GFP autofluor=0
O=C(NCc1ccccc1)c1cnc(Cc2c[nH]c3ccccc23)c(I)c1	-3	i	1	-3
c1ccc(-c2nnc3n2N=C(c2ccc4ccccc4c2)CS3)cc1	5	nt	2	nt
COc1ccc(/C=C2\N=C(C)OC2=O)cc1OC	0	+	3	3
Cc1cc(C)cc(C(=O)/C=C2\NC(=O)CS2)c1	5	i	5	-1	Myeloid diff=i;GFP autofluor=0
CC1CC(NC(=O)c2cnc3n(c2=O)CCS3)CC(C)(C)C1 (stereo not given)	-2	i	3	-7
O=C1CSC(=Nc2ccc(F)cc2)N1	3	+	0	5	Myeloid diff=i;GFP autofluor=0
CCOC(=O)/C=C1\SCC(=O)N1CC(=O)NC1CCCCC1	0	+	-1	0	Myeloid diff=i;GFP autofluor=0
COCc1[nH]nc2c1C(c1ccc(F)cc1)N(Cc1ccccc1)C2=O (stereo not given)	-7	nt	7	nt
CCC(=O)N1CCc2cc(Br)cc(S(=O)(=O)CCC(=O)NCC3CCCO3)c21 (stereo not given)	5	+	10	4	Myeloid diff=i;GFP autofluor=0
CC(=O)OC[C@@H]1CN(Cc2ccccc2)C[C@H](n2cnc3c(NC4CCCC4)ncnc32)O1	4	i	6	-5
Cc1ccc(C(C(=O)NC2CCCCC2)N(C(=O)Cc2c[nH]c3ccccc23)c2ccccc2)o1 (stereo not given)	-14	+	-13	2	Myeloid diff=i;GFP autofluor=0
O=C(NCc1ccc(F)cc1)C(c1ccccc1)c1ccccc1	-12	i	-20	1
Cn1c(SCC(=O)O)nnc1C1CCCCC1	-3	+	2	3	Myeloid diff=i;GFP autofluor=0
COC(=O)C1=CN(Cc2ccc(OC)c(OC)c2)C=C(C(=O)OC)C1c1cccc(F)c1	2	+	-26	24	Myeloid diff=i;GFP autofluor=2
COc1ccc2[nH]c(=O)c(CN(Cc3ccco3)Cc3nnnn3Cc3ccccc3)cc2c1	-1	i	1	-4	Myeloid diff=i;GFP autofluor=0
CSCCCNC(=O)CN1C(=O)C2CCCCN2C(=O)c2ccccc21 (stereo not given)	-2	nt	-2	nt
N#Cc1c(C#N)c(SSc2c(C#N)c(C#N)c(N)n2-c2ccccc2)n(-c2ccccc2)c1N	55*	i	-8	96*
ClCCn1cnc2c(SCc3ccccc3)ncnc21	2	i	3	-9
SMILES	NPR2 activator	Myeloid diff 2	GC-A act	Exocytosis inh	others
O=C(Nc1nc2c(Cl)ccc(Cl)c2s1)C1CC1	-6	i	61*	-14
Cc1ccc(NC(=S)N(CCCN2CCCC2)Cc2cccn2Cc2ccc(Cl)cc2)cc1Cl	-12	+	-24	65*	Myeloid diff=i;GFP autofluor=0
O=C(O)C(c1ccccc1)N1C(=O)/C(=C\c2ccc(-c3ccc(Br)cc3)o2)SC1=S (stereo not given)	-1	+	-16	1	Myeloid diff=i;GFP autofluor=26*
O=C1C=C(c2ccc(-c3ccccc3)cc2)C[C@@H](c2ccc(Cl)cc2)C1	3	i	1	3	Myeloid diff=i;GFP autofluor=0
O=c1oc2c3c4c(cc2c(C(F)(F)F)c1CCN1CCOCC1)CCCN4CCC3	4	+	14	-1	Myeloid diff=i;GFP autofluor=0
CC(=O)Nc1ccc(OCC(O)Cn2c3ccccc3c3ccccc32)cc1 (stereo not given)	4	i	-2	1	Myeloid diff=i;GFP autofluor=8.5*
Cc1ccc(S(=O)(=O)N(C)C)cc1NC(=S)NCCc1ccccn1	-3	i	2	-2	Myeloid diff=i;GFP autofluor=0
c1ccc(-c2nnc3n2N=C(c2ccc4ccccc4c2)CS3)nc1	10	nt	6	nt
COC(=O)[C@]12CCCCC=C1N(Cc1ccc(OC)cc1)C(=O)[C@@H]2CC(=O)N1CCCCC1	1	nt	-4	nt
CCOC(=O)[C@]12CCCC=C1N(CCCOC)C(=O)[C@@H]2CC(=O)N1CCCCC1	-3	nt	-1	nt
Cc1cc(/C=C2\SC(=S)N(C)C2=O)c(C)n1-c1cccc(O)c1	-3	+	-9	5	Myeloid diff=i;GFP autofluor=5
Cc1ccc(S(=O)(=O)N(C)C[C@@H]2OCc3cn(nn3)CCCC(=O)N([C@@H](C)CO)C[C@H]2C)cc1	4	i	-2	-8	Myeloid diff=i;GFP autofluor=0
CCOC(=O)Cn1ccc(NC(=O)COc2ccc(F)cc2)n1	-1	i	17	-2
CCCCNC(=O)C[C@H]1C[C@@]2(C(=O)OC)C(=C[C@H](C(C)(C)C)O[C@@H]2C)N(Cc2cccc3ccccc23)C1=O	-18	nt	-13	nt
Cc1cccc2sc(NC(=O)c3ccc(OCC4CCCO4)cc3)nc12 (stereo not given)	-10	i	6	0
CC(=O)c1ccccc1OC(=O)c1ccco1	4	+	1	3	Myeloid diff=i;GFP autofluor=0
CCNC(=O)NC1(C(=O)N2CCC(Cc3ccccc3)CC2)CCCCC1	-2	+	0	51	Myeloid diff=i;GFP autofluor=1
COc1cccc(C2CC(c3ccccc3)=NN2S(=O)(=O)c2ccc(C)cc2)c1OC (stereo not given)	-1	+	3	0	Myeloid diff=i;GFP autofluor=93*
N#Cc1c(-c2ccc(C(F)(F)F)cc2)cc(-c2ccccc2)[nH]c1=S	-1	+	-3	-1	Myeloid diff=i;GFP autofluor=0
O=C(O)c1ccccc1C(=O)Nc1ccc(Oc2ccc3ccccc3c2)cc1	-3	+	-1	9
COC(=O)CCCn1cc(CN2CC(N3CCN(Cc4ccccc4F)CC3)CS2(=O)=O)nn1 (stereo not given)	-4	i	3	-4
C=CCN(CC#CCN(C)C(=O)c1cccn1C(=O)OC(C)(C)C)Cc1ccc(OC)cc1OC	-12	nt	-12	nt
Cc1[nH]nc2c1C1(C(=O)N(Cc3ccc(Cl)cc3)c3ccccc31)C(C#N)=C(N)O2 (stereo not given)	-14	i	-34	-1	Myeloid diff=i;GFP autofluor=0
CN=C(Nc1ccccc1)SC1CC(=O)N(c2ccc(C(=O)OC)cc2)C1=O (stereo not given)	-1	i	3	-3
CC(C)CCC(CCNCc1ccccn1)c1ccc2c(c1)OCO2 (stereo not given)	-17	+	-50	-15
O=S1(=O)CC(N2CCC(Cc3ccccc3)CC2)CN1C1CCCC1 (stereo not given)	1	i	2	-3
COc1cc(C(=O)N2CCCC(c3cc(C(=O)NCc4ccccc4)no3)C2)cc(OC)c1C (stereo not given)	5	i	1	-1
Cc1ccc(-c2cc(-c3ccccc3)c3c(N)c(S(C)(=O)=O)sc3n2)cc1	-6	i	0	0

High-throughput results from PubChem BioAssay.
